These results are taken from the supplement of paper PMC12067093, “Discovery and optimisation of a covalent ligand for TRIM25 and its application to targeted protein ubiquitination” (Chemical Science, 2025).

About 21,000 targets were measured; listed, in parts, are those with the largest changes and a random draw of the rest.
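Also: competitive profiling in live THP-1 cells: cysteine peptides tagged with an iodoacetamide desthiobiotin (IA-DTB) probe, intensity after compound treatment relative to DMSO-treated cells.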

Chain of UniProt P49754 (P49754 whole entry, looked up): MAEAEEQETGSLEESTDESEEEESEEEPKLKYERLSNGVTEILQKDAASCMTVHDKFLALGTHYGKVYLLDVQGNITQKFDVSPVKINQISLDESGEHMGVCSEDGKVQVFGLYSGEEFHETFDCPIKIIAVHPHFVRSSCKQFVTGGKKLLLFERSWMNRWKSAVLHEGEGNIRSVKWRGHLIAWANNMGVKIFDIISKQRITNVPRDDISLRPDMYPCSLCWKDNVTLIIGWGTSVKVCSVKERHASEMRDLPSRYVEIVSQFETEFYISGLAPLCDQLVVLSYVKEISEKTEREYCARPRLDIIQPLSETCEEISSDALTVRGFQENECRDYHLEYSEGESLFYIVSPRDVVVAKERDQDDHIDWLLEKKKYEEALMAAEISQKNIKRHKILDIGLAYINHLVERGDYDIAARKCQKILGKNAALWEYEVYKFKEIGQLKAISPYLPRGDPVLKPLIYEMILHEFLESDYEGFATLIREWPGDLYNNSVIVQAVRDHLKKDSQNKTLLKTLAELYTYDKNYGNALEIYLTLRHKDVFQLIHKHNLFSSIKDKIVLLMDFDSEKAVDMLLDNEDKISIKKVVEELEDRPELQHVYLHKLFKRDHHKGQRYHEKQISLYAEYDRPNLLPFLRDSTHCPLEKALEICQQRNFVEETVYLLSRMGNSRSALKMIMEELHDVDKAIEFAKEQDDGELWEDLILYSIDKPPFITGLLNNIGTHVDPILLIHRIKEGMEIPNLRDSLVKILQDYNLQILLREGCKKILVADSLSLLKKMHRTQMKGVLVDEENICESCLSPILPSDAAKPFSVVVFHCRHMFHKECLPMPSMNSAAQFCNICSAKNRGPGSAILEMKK
Chain of UniProt Q9UPN9 (Q9UPN9 whole entry, looked up): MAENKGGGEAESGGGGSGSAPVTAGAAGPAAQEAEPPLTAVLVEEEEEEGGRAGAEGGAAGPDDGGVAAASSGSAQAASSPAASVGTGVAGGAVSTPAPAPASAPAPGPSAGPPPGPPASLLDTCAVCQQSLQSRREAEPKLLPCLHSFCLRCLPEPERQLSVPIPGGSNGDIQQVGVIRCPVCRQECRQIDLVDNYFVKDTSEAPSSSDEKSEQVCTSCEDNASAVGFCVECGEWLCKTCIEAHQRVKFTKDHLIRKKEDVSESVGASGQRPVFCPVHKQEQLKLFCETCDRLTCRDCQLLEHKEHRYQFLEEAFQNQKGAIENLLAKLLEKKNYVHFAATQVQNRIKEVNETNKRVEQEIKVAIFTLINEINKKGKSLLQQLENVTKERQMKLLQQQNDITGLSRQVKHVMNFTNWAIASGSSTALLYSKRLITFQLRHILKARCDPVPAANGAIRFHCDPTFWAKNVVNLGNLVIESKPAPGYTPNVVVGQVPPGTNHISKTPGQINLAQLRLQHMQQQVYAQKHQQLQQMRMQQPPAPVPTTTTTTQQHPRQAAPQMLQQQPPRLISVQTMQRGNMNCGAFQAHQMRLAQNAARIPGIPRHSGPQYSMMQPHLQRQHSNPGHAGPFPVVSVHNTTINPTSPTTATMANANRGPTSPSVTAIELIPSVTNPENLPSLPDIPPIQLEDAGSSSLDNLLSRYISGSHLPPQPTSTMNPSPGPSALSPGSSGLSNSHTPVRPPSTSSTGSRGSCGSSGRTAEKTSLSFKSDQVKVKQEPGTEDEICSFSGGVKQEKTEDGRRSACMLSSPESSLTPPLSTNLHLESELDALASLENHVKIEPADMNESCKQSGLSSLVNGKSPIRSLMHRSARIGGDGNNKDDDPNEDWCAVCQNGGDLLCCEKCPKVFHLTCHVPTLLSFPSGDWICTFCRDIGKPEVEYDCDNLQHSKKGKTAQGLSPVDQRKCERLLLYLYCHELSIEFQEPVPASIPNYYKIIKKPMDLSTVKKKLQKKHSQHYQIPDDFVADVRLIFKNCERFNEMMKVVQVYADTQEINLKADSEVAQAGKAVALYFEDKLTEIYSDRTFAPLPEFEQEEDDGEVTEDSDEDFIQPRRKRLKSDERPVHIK
Chain of UniProt Q9NP79 (Q9NP79 whole entry, looked up): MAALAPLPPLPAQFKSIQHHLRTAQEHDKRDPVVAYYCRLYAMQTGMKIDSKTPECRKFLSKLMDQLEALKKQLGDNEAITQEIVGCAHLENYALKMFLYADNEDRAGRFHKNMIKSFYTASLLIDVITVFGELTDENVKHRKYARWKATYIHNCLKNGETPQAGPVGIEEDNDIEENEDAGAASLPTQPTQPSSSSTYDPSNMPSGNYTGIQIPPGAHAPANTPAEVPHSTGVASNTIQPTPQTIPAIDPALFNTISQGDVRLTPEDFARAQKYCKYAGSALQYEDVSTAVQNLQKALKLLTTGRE
Chain of UniProt O14933 (O14933 whole entry, looked up): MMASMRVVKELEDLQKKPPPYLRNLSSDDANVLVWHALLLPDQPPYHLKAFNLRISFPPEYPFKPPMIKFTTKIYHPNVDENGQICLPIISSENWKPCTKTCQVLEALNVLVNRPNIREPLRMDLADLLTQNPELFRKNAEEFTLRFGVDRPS
Chain of UniProt O14773 (O14773 whole entry, looked up): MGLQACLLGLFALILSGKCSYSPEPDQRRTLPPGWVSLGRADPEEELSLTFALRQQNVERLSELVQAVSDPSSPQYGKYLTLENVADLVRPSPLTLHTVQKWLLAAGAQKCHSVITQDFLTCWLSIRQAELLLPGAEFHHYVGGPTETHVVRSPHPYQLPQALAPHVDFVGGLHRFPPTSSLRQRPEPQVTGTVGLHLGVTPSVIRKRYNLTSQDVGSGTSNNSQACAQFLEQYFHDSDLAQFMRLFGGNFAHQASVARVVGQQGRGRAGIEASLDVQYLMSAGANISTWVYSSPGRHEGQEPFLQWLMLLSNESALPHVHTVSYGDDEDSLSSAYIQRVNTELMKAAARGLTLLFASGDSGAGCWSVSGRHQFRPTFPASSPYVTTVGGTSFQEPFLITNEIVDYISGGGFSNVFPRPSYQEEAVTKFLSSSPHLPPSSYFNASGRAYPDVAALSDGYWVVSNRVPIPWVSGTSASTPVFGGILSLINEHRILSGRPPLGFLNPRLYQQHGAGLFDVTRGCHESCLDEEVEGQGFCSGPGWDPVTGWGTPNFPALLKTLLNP
Chain of UniProt Q9NNW7 (Q9NNW7 whole entry, looked up): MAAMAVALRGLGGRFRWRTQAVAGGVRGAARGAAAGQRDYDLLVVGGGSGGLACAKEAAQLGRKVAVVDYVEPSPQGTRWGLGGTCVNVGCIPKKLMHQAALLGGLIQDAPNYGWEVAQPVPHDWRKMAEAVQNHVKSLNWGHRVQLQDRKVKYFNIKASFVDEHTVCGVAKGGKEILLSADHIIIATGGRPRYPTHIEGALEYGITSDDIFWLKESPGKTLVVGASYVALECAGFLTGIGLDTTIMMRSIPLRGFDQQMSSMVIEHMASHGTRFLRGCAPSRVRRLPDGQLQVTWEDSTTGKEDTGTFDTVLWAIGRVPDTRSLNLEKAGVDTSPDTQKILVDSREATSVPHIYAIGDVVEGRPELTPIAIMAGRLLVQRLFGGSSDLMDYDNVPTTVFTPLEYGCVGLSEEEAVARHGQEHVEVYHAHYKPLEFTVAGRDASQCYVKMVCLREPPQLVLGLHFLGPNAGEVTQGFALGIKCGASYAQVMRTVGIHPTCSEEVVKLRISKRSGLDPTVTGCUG
Chain of UniProt Q86UV5 (Q86UV5 whole entry, looked up): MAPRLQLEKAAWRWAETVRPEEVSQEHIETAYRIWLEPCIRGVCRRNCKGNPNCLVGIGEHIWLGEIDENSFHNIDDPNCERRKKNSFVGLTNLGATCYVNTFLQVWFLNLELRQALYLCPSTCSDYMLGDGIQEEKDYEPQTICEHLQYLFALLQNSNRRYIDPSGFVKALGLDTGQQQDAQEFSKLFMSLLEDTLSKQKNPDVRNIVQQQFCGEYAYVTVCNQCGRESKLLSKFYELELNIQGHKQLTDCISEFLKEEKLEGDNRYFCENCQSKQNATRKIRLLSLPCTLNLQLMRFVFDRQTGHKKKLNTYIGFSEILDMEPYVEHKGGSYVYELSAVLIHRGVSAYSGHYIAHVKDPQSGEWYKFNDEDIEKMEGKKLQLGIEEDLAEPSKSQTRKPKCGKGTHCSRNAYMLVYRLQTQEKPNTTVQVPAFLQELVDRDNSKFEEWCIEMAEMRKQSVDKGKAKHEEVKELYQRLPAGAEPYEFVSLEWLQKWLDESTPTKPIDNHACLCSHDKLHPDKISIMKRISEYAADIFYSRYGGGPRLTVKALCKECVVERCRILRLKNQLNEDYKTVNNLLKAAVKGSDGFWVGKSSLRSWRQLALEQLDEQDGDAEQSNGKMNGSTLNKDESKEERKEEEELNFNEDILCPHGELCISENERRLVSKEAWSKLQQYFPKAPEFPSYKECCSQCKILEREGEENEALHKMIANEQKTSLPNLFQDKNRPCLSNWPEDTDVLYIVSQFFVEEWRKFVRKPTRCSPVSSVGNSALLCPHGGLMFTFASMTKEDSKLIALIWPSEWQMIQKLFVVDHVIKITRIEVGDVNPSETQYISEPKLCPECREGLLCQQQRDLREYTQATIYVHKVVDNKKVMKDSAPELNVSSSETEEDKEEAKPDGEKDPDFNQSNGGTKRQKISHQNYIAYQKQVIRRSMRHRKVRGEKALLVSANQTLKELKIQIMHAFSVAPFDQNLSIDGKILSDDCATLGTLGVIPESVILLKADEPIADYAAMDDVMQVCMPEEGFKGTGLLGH
Chain of UniProt Q8N806 (Q8N806 whole entry, looked up): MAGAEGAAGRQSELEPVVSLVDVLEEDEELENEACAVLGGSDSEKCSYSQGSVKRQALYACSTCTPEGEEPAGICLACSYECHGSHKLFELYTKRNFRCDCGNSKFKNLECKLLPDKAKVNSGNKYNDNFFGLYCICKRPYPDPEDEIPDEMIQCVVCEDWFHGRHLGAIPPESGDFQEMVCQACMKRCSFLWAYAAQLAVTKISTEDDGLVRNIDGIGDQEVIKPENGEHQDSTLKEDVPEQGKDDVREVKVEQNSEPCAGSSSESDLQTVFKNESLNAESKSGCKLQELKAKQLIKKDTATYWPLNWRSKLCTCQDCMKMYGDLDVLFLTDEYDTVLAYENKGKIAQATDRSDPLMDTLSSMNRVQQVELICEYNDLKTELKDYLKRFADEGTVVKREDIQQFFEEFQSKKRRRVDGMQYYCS

Compound in the first test: Cc1cc(ccc1-c1ccccc1)C(=O)N1CCCN(CC1)C(=O)CCl [compound 10]
Put plainly: probe-labelled cysteine peptide fold change vs DMSO (competition) (log2 fold change); higher = less target engagement (more negative = stronger competition). The settings on record: 10 µM; THP-1; incubation time: 4 h.
Take “UBE2L6_O14933_86+98_IYHPNVDENGQICLPIISSENWKPCTK (UniProt O14933)”: the “probe-labelled cysteine peptide fold change” value was -0.606.

Regarding “USP10_Q14694_456_VQRPCTSTPMIDSFVR (UniProt Q14694)”, the “probe-labelled cysteine peptide fold change” value is -0.0395.

With “USP13_Q92995_231_ENLWLNLTDGSVLCGK (UniProt Q92995)”, the “probe-labelled cysteine peptide fold change” value came out at 0.0774.

Regarding “VCPIP1_Q96JH7_517_NYSFPLNNLVCSYDSVK (UniProt Q96JH7)”, the “probe-labelled cysteine peptide fold change” value was determined as 0.0884.

For “TRPM7_Q96QT4_1411_FFVSTPSQPSCK (UniProt Q96QT4)”, the “probe-labelled cysteine peptide fold change” value was -0.337.

Turning to UBA6_A0AVT1_156_YQCVVLTEMK, the “probe-labelled cysteine peptide fold change” value is 0.126.

Turning to “TRIP6_Q15654_339+342_CATCSQPILDR (UniProt Q15654)”, the “probe-labelled cysteine peptide fold change” value turned out to be 0.045.

Regarding “VLDLR_P98155_251_CPASEIQCGSGECIHK (UniProt P98155)”, the “probe-labelled cysteine peptide fold change” value was -0.12.

Take “TUBA3C_P0DPH7_4+20+25_MRECISIHVGQAGVQIGNACWELYCLEHGIQPDGQMPSDK<|>TUBA3D_P68363_4+20+25_MRECISIHVGQAGVQIGNACWELYCLEHGIQPDGQMPSDK<|>TUBA1B_Q6PEY2_4+20+25_MRECISIHVGQAGVQIGNACWELYCLEHGIQPDGQMPSDK<|>TUBA3E_Q9BQE3_4+20+25_MRECISIHVGQAGVQIGNACWELYCLEHGIQPDGQMPSDK (UniProt Q9BQE3+Q6PEY2+P68363+P0DPH7)”: the “probe-labelled cysteine peptide fold change” value turned out to be 0.318.

Regarding “UBR4_Q5T4S7_2554_AVQCLNTSSK (UniProt Q5T4S7)”, the “probe-labelled cysteine peptide fold change” value is -0.27.

With “VPS41_P49754_638_DSTHCPLEK (UniProt P49754)”, the “probe-labelled cysteine peptide fold change” value is -0.172.

“TXN2_Q99757_93_VVNSETPVVVDFHAQWCGPCK (UniProt Q99757)”: the “probe-labelled cysteine peptide fold change” value was -1.34.

Take “UBR7_Q8N806_155+158_RPYPDPEDEIPDEMIQCVVCEDWFHGR (UniProt Q8N806)”: the “probe-labelled cysteine peptide fold change” value was -0.195.

With “VTA1_Q9NP79_87_QLGDNEAITQEIVGCAHLENYALK (UniProt Q9NP79)”, the “probe-labelled cysteine peptide fold change” value is 0.0147.

As for “UNC45A_Q9H3U1_503_ALVGLCK (UniProt Q9H3U1)”, the “probe-labelled cysteine peptide fold change” value turned out to be 0.0377.

For “TRAPPC9_Q96Q05_317_NCLSPEDIIDK (UniProt Q96Q05)”, the “probe-labelled cysteine peptide fold change” value worked out at 0.12.

For the target “USP48_Q86UV5_145_DYEPQTICEHLQYLFALLQNSNRR (UniProt Q86UV5)”, the “probe-labelled cysteine peptide fold change” value turned out to be 0.119.

For the target “TXNIP_Q9H3M7_170_VSCMFIPDGR (UniProt Q9H3M7)”, the “probe-labelled cysteine peptide fold change” value is 0.0303.

Take “TRMT11_Q7Z4G4_161_KPQHVFSVLEDYGLDPNCIPENPHNIYFGR (UniProt Q7Z4G4)”: the “probe-labelled cysteine peptide fold change” value is -0.0115.

For the target “UCHL3_P15374_95_QTISNACGTIGLIHAIANNK (UniProt P15374)”, the “probe-labelled cysteine peptide fold change” value is -0.157.

“USP9X_Q93008_1061_AICLDHAK (UniProt Q93008)”: the “probe-labelled cysteine peptide fold change” value came to 0.267.

Take “TRIM25_Q14258_110_ASAPSPNAQVACDHCLK (UniProt Q14258)”: the “probe-labelled cysteine peptide fold change” value was -0.0981.

For “TTC1_Q99614_178_EMAINDCSK (UniProt Q99614)”, the “probe-labelled cysteine peptide fold change” value was 0.303.

Regarding “TUBAL3_A6NHL2_322+323_YMACCLLYR<|>TUBA1B_P68366_315+316_YMACCLLYR<|>TUBA4A_Q9BQE3_315+316_YMACCLLYR (UniProt P68366+Q9BQE3+A6NHL2)”, the “probe-labelled cysteine peptide fold change” value was -0.349.

Consider “TYK2_P29597_736_NLVHGNVCGR (UniProt P29597)”, for which the “probe-labelled cysteine peptide fold change” value was -0.00731.

With “UQCRC2_P22695_192_NALANPLYCPDYR (UniProt P22695)”, the “probe-labelled cysteine peptide fold change” value was 0.015.

As to “TRAP1_Q12931_527_KDTEVLFCFEQFDELTLLHLR (UniProt Q12931)”, the “probe-labelled cysteine peptide fold change” value was 0.143.

Consider “U2SURP_O15042_918_EKDECTPTRK (UniProt O15042)”, for which the “probe-labelled cysteine peptide fold change” value is -0.0489.

Consider “TRAPPC13_A5PLN9_327_LSLEAIPDTVNLEEPFHITCK (UniProt A5PLN9)”, for which the “probe-labelled cysteine peptide fold change” value stood at 0.0844.

With “TRMT2A_Q8IZ69_463_VIGVELCPEAVEDAR (UniProt Q8IZ69)”, the “probe-labelled cysteine peptide fold change” value was -0.181.

Consider “TRIM33_Q9UPN9_582_GNMNCGAFQAHQMR (UniProt Q9UPN9)”, for which the “probe-labelled cysteine peptide fold change” value was -0.217.

Regarding “UVRAG_Q9P2Y5_186_TILLQVDQNCVR (UniProt Q9P2Y5)”, the “probe-labelled cysteine peptide fold change” value is -0.089.

Consider “UBE2O_Q9C0C9_375_NCAQGEGSMAK (UniProt Q9C0C9)”, for which the “probe-labelled cysteine peptide fold change” value was -0.0634.

In the case of “TSPYL1_Q9H0U9_375_NQDLICSFFTWFSDHSLPESDK (UniProt Q9H0U9)”, the “probe-labelled cysteine peptide fold change” value amounted to 0.781.

Regarding “TPP1_O14773_365_GLTLLFASGDSGAGCWSVSGR (UniProt O14773)”, the “probe-labelled cysteine peptide fold change” value was -0.146.

In the case of “VPS33B_Q9H267_259_CGSVDFGPEVTSSDK (UniProt Q9H267)”, the “probe-labelled cysteine peptide fold change” value was found to be 0.169.

For the target “VPS13C_Q709C8_2289_GIEHSLIEENCGVVVESIQVTLECGLGHR (UniProt Q709C8)”, the “probe-labelled cysteine peptide fold change” value was -0.105.

With “TXNRD2_Q9NNW7_523_SGLDPTVTGCUG (UniProt Q9NNW7)”, the “probe-labelled cysteine peptide fold change” value is -1.15.

The test is the same for the next values; noted with them: 50 µM; THP-1; incubation time: 4 h.
As to “UBE2L6_O14933_86+98_IYHPNVDENGQICLPIISSENWKPCTK (UniProt O14933)”, the “probe-labelled cysteine peptide fold change” value was -1.39.

For “USP10_Q14694_456_VQRPCTSTPMIDSFVR (UniProt Q14694)”, the “probe-labelled cysteine peptide fold change” value is -0.00663.

“USP13_Q92995_231_ENLWLNLTDGSVLCGK (UniProt Q92995)”: the “probe-labelled cysteine peptide fold change” value was 0.113.

For “VCPIP1_Q96JH7_517_NYSFPLNNLVCSYDSVK (UniProt Q96JH7)”, the “probe-labelled cysteine peptide fold change” value stood at 0.1.

For “TRPM7_Q96QT4_1411_FFVSTPSQPSCK (UniProt Q96QT4)”, the “probe-labelled cysteine peptide fold change” value is -0.544.

On to UBA6_A0AVT1_156_YQCVVLTEMK, for which the “probe-labelled cysteine peptide fold change” value was 0.104.

Turning to “TRIP6_Q15654_339+342_CATCSQPILDR (UniProt Q15654)”, the “probe-labelled cysteine peptide fold change” value was -0.28.

On to “VLDLR_P98155_251_CPASEIQCGSGECIHK (UniProt P98155)”, for which the “probe-labelled cysteine peptide fold change” value is -0.248.

For “TUBA3C_P0DPH7_4+20+25_MRECISIHVGQAGVQIGNACWELYCLEHGIQPDGQMPSDK<|>TUBA3D_P68363_4+20+25_MRECISIHVGQAGVQIGNACWELYCLEHGIQPDGQMPSDK<|>TUBA1B_Q6PEY2_4+20+25_MRECISIHVGQAGVQIGNACWELYCLEHGIQPDGQMPSDK<|>TUBA3E_Q9BQE3_4+20+25_MRECISIHVGQAGVQIGNACWELYCLEHGIQPDGQMPSDK (UniProt Q9BQE3+Q6PEY2+P68363+P0DPH7)”, the “probe-labelled cysteine peptide fold change” value is 0.131.

Turning to “UBR4_Q5T4S7_2554_AVQCLNTSSK (UniProt Q5T4S7)”, the “probe-labelled cysteine peptide fold change” value was -0.543.

Take “VPS41_P49754_638_DSTHCPLEK (UniProt P49754)”: the “probe-labelled cysteine peptide fold change” value was -0.152.

In the case of “TXN2_Q99757_93_VVNSETPVVVDFHAQWCGPCK (UniProt Q99757)”, the “probe-labelled cysteine peptide fold change” value is -1.7.

On to “UBR7_Q8N806_155+158_RPYPDPEDEIPDEMIQCVVCEDWFHGR (UniProt Q8N806)”, for which the “probe-labelled cysteine peptide fold change” value is -1.14.

In the case of “VTA1_Q9NP79_87_QLGDNEAITQEIVGCAHLENYALK (UniProt Q9NP79)”, the “probe-labelled cysteine peptide fold change” value is 0.136.

Take “UNC45A_Q9H3U1_503_ALVGLCK (UniProt Q9H3U1)”: the “probe-labelled cysteine peptide fold change” value was -0.217.

Regarding “TRAPPC9_Q96Q05_317_NCLSPEDIIDK (UniProt Q96Q05)”, the “probe-labelled cysteine peptide fold change” value was 0.213.

Take “USP48_Q86UV5_145_DYEPQTICEHLQYLFALLQNSNRR (UniProt Q86UV5)”: the “probe-labelled cysteine peptide fold change” value is 0.166.

For “TXNIP_Q9H3M7_170_VSCMFIPDGR (UniProt Q9H3M7)”, the “probe-labelled cysteine peptide fold change” value is -1.26.

“TRMT11_Q7Z4G4_161_KPQHVFSVLEDYGLDPNCIPENPHNIYFGR (UniProt Q7Z4G4)”: the “probe-labelled cysteine peptide fold change” value was -0.0241.

Turning to “UCHL3_P15374_95_QTISNACGTIGLIHAIANNK (UniProt P15374)”, the “probe-labelled cysteine peptide fold change” value is -1.45.

In the case of “USP9X_Q93008_1061_AICLDHAK (UniProt Q93008)”, the “probe-labelled cysteine peptide fold change” value is 0.565.

“TRIM25_Q14258_110_ASAPSPNAQVACDHCLK (UniProt Q14258)”: the “probe-labelled cysteine peptide fold change” value is -0.283.

Regarding “TTC1_Q99614_178_EMAINDCSK (UniProt Q99614)”, the “probe-labelled cysteine peptide fold change” value was -0.13.

For “TUBAL3_A6NHL2_322+323_YMACCLLYR<|>TUBA1B_P68366_315+316_YMACCLLYR<|>TUBA4A_Q9BQE3_315+316_YMACCLLYR (UniProt P68366+Q9BQE3+A6NHL2)”, the “probe-labelled cysteine peptide fold change” value is -0.661.

As for “TYK2_P29597_736_NLVHGNVCGR (UniProt P29597)”, the “probe-labelled cysteine peptide fold change” value is -0.24.

Turning to “UQCRC2_P22695_192_NALANPLYCPDYR (UniProt P22695)”, the “probe-labelled cysteine peptide fold change” value worked out at 0.158.

For the target “TRAP1_Q12931_527_KDTEVLFCFEQFDELTLLHLR (UniProt Q12931)”, the “probe-labelled cysteine peptide fold change” value came out at 0.314.

Regarding “U2SURP_O15042_918_EKDECTPTRK (UniProt O15042)”, the “probe-labelled cysteine peptide fold change” value amounted to 0.231.

Consider “TRAPPC13_A5PLN9_327_LSLEAIPDTVNLEEPFHITCK (UniProt A5PLN9)”, for which the “probe-labelled cysteine peptide fold change” value came to 0.00702.

In the case of “TRMT2A_Q8IZ69_463_VIGVELCPEAVEDAR (UniProt Q8IZ69)”, the “probe-labelled cysteine peptide fold change” value is -1.16.

Consider “TRIM33_Q9UPN9_582_GNMNCGAFQAHQMR (UniProt Q9UPN9)”, for which the “probe-labelled cysteine peptide fold change” value was -0.598.

Take “UVRAG_Q9P2Y5_186_TILLQVDQNCVR (UniProt Q9P2Y5)”: the “probe-labelled cysteine peptide fold change” value is -0.0238.

Consider “UBE2O_Q9C0C9_375_NCAQGEGSMAK (UniProt Q9C0C9)”, for which the “probe-labelled cysteine peptide fold change” value was -0.156.

With “TSPYL1_Q9H0U9_375_NQDLICSFFTWFSDHSLPESDK (UniProt Q9H0U9)”, the “probe-labelled cysteine peptide fold change” value amounted to 1.06.

Take “TPP1_O14773_365_GLTLLFASGDSGAGCWSVSGR (UniProt O14773)”: the “probe-labelled cysteine peptide fold change” value was 0.0356.

“VPS33B_Q9H267_259_CGSVDFGPEVTSSDK (UniProt Q9H267)”: the “probe-labelled cysteine peptide fold change” value came out at 0.293.

In the case of “VPS13C_Q709C8_2289_GIEHSLIEENCGVVVESIQVTLECGLGHR (UniProt Q709C8)”, the “probe-labelled cysteine peptide fold change” value was -0.0661.

Consider “TXNRD2_Q9NNW7_523_SGLDPTVTGCUG (UniProt Q9NNW7)”, for which the “probe-labelled cysteine peptide fold change” value is -2.15.
